# Test results published in the supplement of paper PMC3545927.
# Some of the results follow. The true hit rate is not given.
# Biological target: furin, P09958
# Test: furin cleavage Z-score vs untreated control; higher = more cleavage, active = 3.5 or more, inactive = 1 or less, 8 variable residues between constant flanks
# How it was run: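 Purified furin digested bead-held 8-mer peptide–cDNA fusions at 1:10 enzyme:substrate in 0.01 ml of 50 mM HEPES pH 7.5 with CaCl2 and NaCl for 7.5, 15 or 30 min. The cleavage Z-score compares sequencing counts of released DNA with furin-free reactions on a log scale, with lowess adjustment and median absolute deviation scaling.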
# furin, P09958, sequence (P09958 whole entry): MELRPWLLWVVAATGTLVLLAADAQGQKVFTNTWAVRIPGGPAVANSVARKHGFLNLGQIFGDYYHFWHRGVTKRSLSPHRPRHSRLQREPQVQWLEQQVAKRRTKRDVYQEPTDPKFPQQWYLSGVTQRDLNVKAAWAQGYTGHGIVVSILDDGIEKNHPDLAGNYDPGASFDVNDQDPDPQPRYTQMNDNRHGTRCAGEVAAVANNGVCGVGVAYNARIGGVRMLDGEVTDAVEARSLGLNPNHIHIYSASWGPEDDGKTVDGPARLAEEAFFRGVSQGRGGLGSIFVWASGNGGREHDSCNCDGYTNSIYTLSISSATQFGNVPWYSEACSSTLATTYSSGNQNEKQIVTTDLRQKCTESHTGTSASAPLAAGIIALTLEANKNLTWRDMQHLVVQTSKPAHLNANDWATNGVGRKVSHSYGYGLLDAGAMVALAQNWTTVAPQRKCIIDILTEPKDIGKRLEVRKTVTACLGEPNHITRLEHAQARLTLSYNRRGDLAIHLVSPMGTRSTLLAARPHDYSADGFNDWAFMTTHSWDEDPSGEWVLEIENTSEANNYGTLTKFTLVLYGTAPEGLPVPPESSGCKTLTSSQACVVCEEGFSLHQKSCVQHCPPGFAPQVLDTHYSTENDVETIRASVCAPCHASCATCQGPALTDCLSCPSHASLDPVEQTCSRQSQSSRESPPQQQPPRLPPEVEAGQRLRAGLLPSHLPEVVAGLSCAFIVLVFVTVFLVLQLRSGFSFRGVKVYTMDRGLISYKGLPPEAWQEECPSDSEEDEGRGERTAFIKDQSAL
Sequence,furin cleavage Z-score (7.5 min),furin cleavage Z-score (15 min),furin cleavage Z-score (30 min)
CATAFVGAGLAGNASASA [HC1074],-0.799 (inactive),-0.776 (inactive),-1.06 (inactive)
CAGVRLHRFAAGNASASA [HC1224],-0.592 (inactive),-0.925 (inactive),-0.313 (inactive)
CAQKKVTFDRAGNASASA [HC1395],-0.415 (inactive),-0.119 (inactive),-0.531 (inactive)
CAKYIMTCMSAGNASASA [HC982],-1.5 (inactive),-0.454 (inactive),-2.07 (inactive)
CAGEVQIVSTAGNASASA [HC689],-0.7 (inactive),0.651 (inactive),-0.62 (inactive)
CAYPGHITGHAGNASASA [HC315],0.244 (inactive),-0.868 (inactive),0.3 (inactive)
CAESENKVVIAGNASASA [HC1283],-1.56 (inactive),-1.01 (inactive),-1.31 (inactive)
CACCCRRKRSAGNASASA [FS-118],7.96 (active),7.28 (active),6.41 (active)
CATLERRKRSAGNASASA [FS-1172],11.2 (active),9.64 (active),8.54 (active)
CAMEVLRKRSAGNASASA [FS-911],-0.513 (inactive),-0.258 (inactive),0.754 (inactive)
CAGKELRKRSAGNASASA [FS-998],6.16 (active),6.24 (active),6.7 (active)
CALPIRRKRSAGNASASA [FS-1028],13 (active),13.8 (active),9.29 (active)
CACQCRFFRSAGNASASA [FS-1313],0.733 (inactive),-1.88 (inactive),-0.461 (inactive)
CAKVKANLLSAGNASASA [HC1409],0.199 (inactive),-1.82 (inactive),-0.858 (inactive)
CADYMEECSQAGNASASA [HC1809],0.775 (inactive),0.374 (inactive),-0.614 (inactive)
CAMEQCSQHLAGNASASA [HC1722],2.51,1.08,0.422 (inactive)
CANGTMRIVGAGNASASA [HC1181],0.253 (inactive),1.69,-0.0933 (inactive)
CAEVVTITWVAGNASASA [HC145],-0.85 (inactive),0.512 (inactive),-0.407 (inactive)
CAIFRAAVCTAGNASASA [HC750],-0.737 (inactive),-0.718 (inactive),-0.0235 (inactive)
CACCSMSYSWAGNASASA [HC1370],0.447 (inactive),-0.385 (inactive),0.225 (inactive)
CATLARRKRSAGNASASA [FS-1423],11.4 (active),11.2 (active),9.32 (active)
CADRHFRKRSAGNASASA [FS-925],9.05 (active),11.3 (active),9.58 (active)

Sequence,furin cleavage Z-score (7.5 min),furin cleavage Z-score (15 min),furin cleavage Z-score (30 min)
CAERRKRKRSAGNASASA [FS-1119],11.5 (active),11.6 (active),9.13 (active)
CASNGRRKRSAGNASASA [FS-1570],11 (active),11.1 (active),9.24 (active)
CAEVVTLTWVAGNASASA [HC144],0.108 (inactive),1.05,-0.447 (inactive)
CACSLTPPHSAGNASASA [HC1415],-1.29 (inactive),-4.97 (inactive),-1.14 (inactive)
CATSSSRKRSAGNASASA [FS-572],1.17,0.258 (inactive),1.99
CATRSFGSSSAGNASASA [HC1335],0.518 (inactive),-0.799 (inactive),-0.228 (inactive)
CATRSVRKRSAGNASASA [FS-100],10 (active),8.16 (active),6.31 (active)
CAGYRRCRASAGNASASA [HC1508],0.58 (inactive),-0.0246 (inactive),0.472 (inactive)
CAWKKPDYEPAGNASASA [HC1311],-0.0824 (inactive),-0.0771 (inactive),0.0457 (inactive)
CAKKKRMAMAAGNASASA [FS-2867],-0.103 (inactive),0.494 (inactive),1.89
CAYRHRKKRNAGNASASA [FS-902],2.85,1.03,-0.551 (inactive)
CAPKPQKKNKAGNASASA [HC163],-1.39 (inactive),-0.337 (inactive),-0.509 (inactive)
CAARLIVFPDAGNASASA [HC1449],-1.5 (inactive),-0.858 (inactive),-0.313 (inactive)
CAPVPPPRKKAGNASASA [HC1322],0.00444 (inactive),1.55,0.99 (inactive)
CAPQKKNKRNAGNASASA [HC164],5.11 (active),6.33 (active),5.55 (active)
CAKKNKRNTNAGNASASA [HC165],4.17 (active),6.77 (active),5.31 (active)
CAKKMRVWRDAGNASASA [FS-674],4.34 (active),5.37 (active),5.78 (active)
CANKRNTNRRAGNASASA [HC166],0.476 (inactive),1.53,-0.249 (inactive)
CAKTTRKKRNAGNASASA [FS-263],7.57 (active),8.3 (active),5.21 (active)
CAVECCSMSYAGNASASA [HC2012],0.483 (inactive),1.15,0.164 (inactive)
CAAETHVTGGAGNASASA [HC352],-0.704 (inactive),-0.0263 (inactive),-0.814 (inactive)
